Results on five molecules are retold here after PubChem BioAssay (EPA / NIEHS).

Assay [1] can be described thus: ATG_TAL_CIS: Attagene CIS-FACTORIAL HepG2 Assay for human TAL Basal Promoter (AID 2282966).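 Further: background control endpoint measuring basal TAL promoter reporter mRNA not a specific factor.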 To be noted: HepG2 Attagene cis-factorial TAL promoter reporter; actives raise or lower the signal. In a few lines: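 Fluorescence of labelled reporter cDNA fragments, resolved by capillary electrophoresis, gave the readout. Human HepG2 liver cells carried transiently transfected cis-element reporter units and were treated for 24 hours; activity was fitted bidirectionally against DMSO.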

Assay [2] is described as follows: ATG_TGFb_CIS: Attagene CIS-FACTORIAL HepG2 Assay for human Transforming Growth Factor (TGF) (AID 2282967). To be noted: HepG2 Attagene CIS TGFb reporter, mRNA transcription; actives raise or lower the signal. The essentials: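 Readout: fluorescently labeled reporter cDNA fragments resolved by capillary electrophoresis after RT-PCR. Transfected HepG2 cells dosed for 24 h; endogenous TF activity at TGFB1-linked cis element; gain or loss fitted relative to DMSO.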

The target of assay [3] is Estrogen receptor (Homo sapiens) (UniProt P03372). The assay is described as follows: ATG_ERa_TRANS: Attagene TRANS-FACTORIAL HepG2 Assay for human Estrogen Receptor alpha (ERa) (AID 2282970; active means hit-call score of the fitted dose curve at least 0.9, where 1 is the maximum). To be noted: HepG2 Attagene TRANS ERa GAL4 reporter, mRNA. The essentials:
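Human liver HepG2, transient transfection of multiple GAL4-UAS reporter units; TRANS format (exogenous NR-Gal4 chimera). 24 h dosing. Readout: reporter mRNA, RT-PCR, 6-FAM primer extension, HpaI digest, capillary electrophoresis. Positive direction vs DMSO.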

For assay [4], the target named is X-box-binding protein 1 (Homo sapiens) (UniProt P17861). The assay is described as follows: ATG_Xbp1_CIS: Attagene CIS-FACTORIAL HepG2 Assay for human X-box Binding Protein 1 (XBP1) (AID 2282972). To be noted: HepG2 XBP1 cis-element reporter, Attagene multiplex; actives raise or lower the signal. In a few lines:
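HepG2 cells transiently transfected with multiple cis-element reporter units report endogenous TF activity; 24 h exposure, then reporter mRNA measured by RT-PCR, 6-FAM labelling, HpaI digestion and capillary electrophoresis. Bidirectional fitting versus DMSO.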

A short description of assay [5]: ATG_M_19_TRANS: Attagene TRANS-FACTORIAL HepG2 Assay for M19 Transcription Factor (Internal Marker) (AID 2282974; active means hit-call score of the fitted dose curve at least 0.9, where 1 is the maximum). To be noted: HepG2 Attagene TRANS-FACTORIAL M19 internal marker reporter. The essentials:
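24 h chemical exposure of transiently transfected HepG2 (MRTU library). RNA → oligo(dT) RT → PCR → 6-FAM labelling → HpaI cut → CE fluorescence. Positive-direction fit vs DMSO baseline; background internal-marker readout.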

The target of assay [6] is Oxysterols receptor LXR-beta (Homo sapiens) (UniProt P55055). Put plainly: ATG_LXRb_TRANS: Attagene TRANS-FACTORIAL HepG2 Assay for human Liver X Receptor beta (LXRb) (AID 2282981; active means hit-call score of the fitted dose curve at least 0.9, where 1 is the maximum). The following applies: HepG2 Attagene TRANS GAL4-LXRb reporter, mRNA. The essentials:
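In this TRANS format, exogenous chimeric NR-Gal4 protein activity, not endogenous factors, drives reporter expression in transfected human HepG2 cells. Exposure lasted 24 h; reporter mRNA was read by fluorescent capillary electrophoresis.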

A short description of assay [7]: ATG_M_06_TRANS: Attagene TRANS-FACTORIAL HepG2 Assay for M06 Transcription Factor (Internal Marker) (AID 2282983; active means hit-call score of the fitted dose curve at least 0.9, where 1 is the maximum). The following applies: HepG2 Attagene TRANS M06 internal marker reporter. In a few lines:
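Transfect HepG2 with MRTUs → dose compounds 24 h → isolate RNA, oligo(dT) RT → PCR with reporter primers → 6-FAM primer extension → HpaI digest → CE fragment analysis. Positive direction vs DMSO.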

The nature of assay [8]: ATG_M_32_TRANS: Attagene TRANS-FACTORIAL HepG2 Assay for M32 Transcription Factor (Internal Marker) (AID 2282984; active means hit-call score of the fitted dose curve at least 0.9, where 1 is the maximum;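 further: transcript level of a background control reporter unit measured by RT-PCR and capillary electrophoresis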). To be noted: HepG2 Attagene TRANS M32 internal marker reporter. In a few lines:
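Human hepatoma HepG2, transient MRTU transfection, 24 h treatment. RNA → RT-PCR → fluorescent primer extension → HpaI digest (2 h, 37 C) → CE. Positive-direction fit vs DMSO.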

Assay [9] concerns the target Nuclear receptor subfamily 4 group A member 2 (Homo sapiens) (UniProt P43354). The assay is described as follows: ATG_NURR1_TRANS: Attagene TRANS-FACTORIAL HepG2 Assay for human Nuclear Receptor Related Protein 1 (NURR1) (AID 2282985; active means hit-call score of the fitted dose curve at least 0.9, where 1 is the maximum). The following applies: HepG2 Attagene TRANS reporter, mRNA readout. The essentials:
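After 24 h chemical dosing, total RNA from transiently transfected HepG2 cells was reverse-transcribed and reporter cDNA PCR-amplified, FAM-labelled and analysed by capillary electrophoresis. Activity fitted in positive direction, DMSO as negative control.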

The target in assay [10] is Transcriptional activator Myb (Homo sapiens) (UniProt P10242). Put plainly: ATG_Myb_CIS: Attagene CIS-FACTORIAL HepG2 Assay for human Myeloblastosis (Myb) Proto-Oncogene Transcription Factor (AID 2282986). The following applies: HepG2 Attagene CIS-FACTORIAL Myb reporter transcription; actives raise or lower the signal. The essentials: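 HepG2, transient MRTU transfection (cis-element promoters, endogenous TF activity), 24 h compound exposure. Readout: reporter mRNA via RT-PCR, 6-FAM labeling, HpaI digest, capillary electrophoresis. Gain/loss fit vs DMSO.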

Assay [11] deals with Nuclear respiratory factor 1 (Homo sapiens) (UniProt Q16656). Put plainly: ATG_NRF1_CIS: Attagene CIS-FACTORIAL HepG2 Assay for human Nuclear Respiratory Factor 1 (NRF1) Orphan Gene (AID 2282987). The following applies: HepG2 NRF1 cis-element reporter, Attagene multiplex; actives raise or lower the signal. The essentials:
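Endogenous NRF1-driven reporter transcription measured in transiently transfected human HepG2 liver cells. Readout: reporter mRNA by RT-PCR and capillary electrophoresis with fluorescence detection, 24 h post-dosing. Gain or loss of signal fitted relative to DMSO baseline.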

The nature of assay [12]: ATG_NFI_CIS: Attagene CIS-FACTORIAL HepG2 Assay for human Nuclear Factor I (NFI) (AID 2282989). To be noted: HepG2 cis-regulatory reporter, NFI response element transcription; actives raise or lower the signal. In a few lines:
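Read-out: reporter mRNA via RT-PCR plus capillary electrophoresis with fluorescence detection. Transiently transfected HepG2 (endogenous TF activity on cis promoters), 24 h compound exposure; gain or loss of signal fitted against DMSO.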

Assay [13] concerns the target Myc proto-oncogene protein (Homo sapiens) (UniProt P01106). The assay is described as follows: ATG_Myc_CIS: Attagene CIS-FACTORIAL HepG2 Assay for human Myelocytomatosis (Myc) Proto-Oncogene Transcription Factor (AID 2282990). To be noted: HepG2, Attagene cis-reporter transcription factor activity; actives raise or lower the signal. In a few lines:
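HepG2 cells transiently transfected with multiple cis-promoter-driven reporter transcription units, so endogenous TF activity is read. After 24 h compound exposure, reporter mRNA was quantified by RT-PCR, 6-FAM labelling, HpaI digestion and capillary electrophoresis; bidirectional fit versus DMSO.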

The nature of assay [14]: ATG_VDRE_CIS: Attagene CIS-FACTORIAL HepG2 Assay for human Vitamin D Receptor Element (VDRE) (AID 2282968). The following applies: HepG2 VDRE cis-reporter transcription, actives raise or lower the signal. In a few lines: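 RT-PCR/CE readout of reporter mRNA; HepG2, transient transfection, 24 h dosing; DMSO baseline; bidirectional analysis.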
The target of assay [15] is Nuclear receptor subfamily 1 group I member 3 (Homo sapiens) (UniProt Q14994). Put plainly: ATG_CAR_TRANS: Attagene TRANS-FACTORIAL HepG2 Assay for human Constitutive Androstane Receptor (CAR) (AID 2282969; active means hit-call score of the fitted dose curve at least 0.9, where 1 is the maximum;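 further: activators raise reporter mRNA above DMSO so AC50 marks induction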). To be noted: HepG2 Attagene TRANS-FACTORIAL CAR reporter. In a few lines:
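HepG2 cells transiently transfected with multiplexed GAL4-UAS reporter units expressing chimeric NR-Gal4 proteins; compound exposure 24 h. Reporter mRNA measured by RT-PCR, 6-FAM labelling, HpaI digestion and capillary electrophoresis; gain-of-signal fitted against DMSO baseline.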

For assay [16], the target named is Bile acid receptor (Homo sapiens) (UniProt Q96RI1). Put plainly: ATG_FXR_TRANS: Attagene TRANS-FACTORIAL HepG2 Assay for Farnesoid X Receptor (FXR) (AID 2282979; active means hit-call score of the fitted dose curve at least 0.9, where 1 is the maximum;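 further: hits raise reporter mRNA above DMSO so AC50 marks FXR activation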). To be noted: HepG2 Attagene TRANS FXR-GAL4 reporter transcription. The essentials:
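Transient transfection of HepG2 with multiplexed GAL4-UAS reporter units; exogenous FXR-GAL4 chimera. Dose 24 h → TriZol RNA → oligo(dT) RT → PCR, 6-FAM primer extension, HpaI cut → CE. Gain vs DMSO.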

Assay [17] deals with Glucocorticoid receptor (Homo sapiens) (UniProt P04150). The assay is described as follows: ATG_GR_TRANS: Attagene TRANS-FACTORIAL HepG2 Assay for human Glucocorticoid Receptor (GR) (AID 2282978; active means hit-call score of the fitted dose curve at least 0.9, where 1 is the maximum;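 further: activators score as hits since higher reporter transcript over DMSO is fitted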). To be noted: HepG2 Attagene TRANS GR reporter, mRNA transcription. The essentials: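 Transient MRTU transfection of HepG2 (GAL4-UAS reporters, exogenous NR-GAL4 chimeras), 24 h dosing. Readout: reporter transcript via RT-PCR + capillary electrophoresis fluorescence. Positive direction vs DMSO baseline.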

In assay [18] the target is Hepatocyte nuclear factor 4-alpha (Homo sapiens) (UniProt P41235). The assay is described as follows: ATG_HNF4a_TRANS: Attagene TRANS-FACTORIAL HepG2 Assay for human Hepatocyte Nuclear Factor 4 alpha (HNF4a) (AID 2282982; active means hit-call score of the fitted dose curve at least 0.9, where 1 is the maximum). The following applies: HepG2 HNF4a transactivation reporter, mRNA readout. The essentials:
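Cells used were human HepG2, transiently carrying GAL4-UAS reporter units read out against exogenous NR-GAL4 chimeras. Reporter transcript levels after 24 h dosing were quantified by fluorescent RT-PCR and capillary electrophoresis.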

Assay [19] has as its target Oxysterols receptor LXR-alpha (Homo sapiens) (UniProt Q13133). Put plainly: ATG_LXRa_TRANS: Attagene TRANS-FACTORIAL HepG2 Assay for human Liver X Receptor alpha (LXRa) (AID 2282980; active means hit-call score of the fitted dose curve at least 0.9, where 1 is the maximum). The following applies: HepG2 Attagene TRANS reporter, LXRa transactivation. In a few lines:
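Transfect HepG2 with GAL4-UAS multiplex reporter constructs (TRANS format, chimeric receptor-GAL4); treat 24 h; extract RNA, reverse-transcribe, PCR-amplify, FAM-label, HpaI-digest; resolve fragments by capillary electrophoresis. Upward response vs DMSO.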

Structures are written as SMILES. Results filed as inconclusive are left out. The source made the active and inactive calls. How the source made its calls, unless noted: active means hit-call score of the fitted dose curve at least 0.9, where 1 is the maximum; inactive means score below 0.9.

Transcriptional activator Myb (Homo sapiens), sequence (P10242 whole entry, looked up): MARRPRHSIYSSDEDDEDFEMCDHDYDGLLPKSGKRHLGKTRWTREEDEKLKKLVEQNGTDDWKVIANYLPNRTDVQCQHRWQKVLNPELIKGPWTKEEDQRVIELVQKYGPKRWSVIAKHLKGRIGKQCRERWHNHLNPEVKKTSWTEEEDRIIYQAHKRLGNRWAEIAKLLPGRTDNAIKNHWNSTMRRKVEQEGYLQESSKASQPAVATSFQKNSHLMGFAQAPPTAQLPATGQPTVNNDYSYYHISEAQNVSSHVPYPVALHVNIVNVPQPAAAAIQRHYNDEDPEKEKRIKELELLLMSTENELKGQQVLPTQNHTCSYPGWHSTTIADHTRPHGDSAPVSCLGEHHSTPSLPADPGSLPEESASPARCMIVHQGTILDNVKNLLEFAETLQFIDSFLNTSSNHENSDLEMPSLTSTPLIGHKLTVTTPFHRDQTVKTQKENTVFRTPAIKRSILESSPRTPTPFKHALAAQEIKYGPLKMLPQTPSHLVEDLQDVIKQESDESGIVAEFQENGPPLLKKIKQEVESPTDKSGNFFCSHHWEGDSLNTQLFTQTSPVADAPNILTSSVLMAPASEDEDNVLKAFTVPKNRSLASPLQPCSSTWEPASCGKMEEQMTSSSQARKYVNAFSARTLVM
X-box-binding protein 1 (Homo sapiens), sequence (P17861 whole entry, looked up): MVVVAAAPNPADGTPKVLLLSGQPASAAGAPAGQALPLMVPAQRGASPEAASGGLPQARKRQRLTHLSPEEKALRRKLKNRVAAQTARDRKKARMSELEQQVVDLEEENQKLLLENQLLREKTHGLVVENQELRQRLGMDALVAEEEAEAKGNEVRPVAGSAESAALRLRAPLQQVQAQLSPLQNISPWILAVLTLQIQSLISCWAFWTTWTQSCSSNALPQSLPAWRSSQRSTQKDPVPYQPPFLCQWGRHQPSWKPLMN
Nuclear respiratory factor 1 (Homo sapiens), sequence (Q16656 whole entry, looked up): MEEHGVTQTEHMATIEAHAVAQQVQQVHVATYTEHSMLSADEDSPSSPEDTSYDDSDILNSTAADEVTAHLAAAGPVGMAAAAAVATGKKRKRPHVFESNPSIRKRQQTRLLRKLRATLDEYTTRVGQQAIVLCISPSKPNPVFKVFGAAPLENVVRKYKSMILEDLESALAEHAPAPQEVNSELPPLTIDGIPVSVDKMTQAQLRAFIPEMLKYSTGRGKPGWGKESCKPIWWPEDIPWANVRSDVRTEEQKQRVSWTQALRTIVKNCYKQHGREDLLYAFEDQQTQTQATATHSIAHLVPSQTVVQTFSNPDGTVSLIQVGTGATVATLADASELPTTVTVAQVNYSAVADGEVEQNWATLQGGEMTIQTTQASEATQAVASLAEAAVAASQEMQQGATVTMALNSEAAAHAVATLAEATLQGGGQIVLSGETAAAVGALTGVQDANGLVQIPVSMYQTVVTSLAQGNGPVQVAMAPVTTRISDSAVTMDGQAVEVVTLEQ
Estrogen receptor (Homo sapiens), sequence (P03372 whole entry, looked up, the tested form may be a part): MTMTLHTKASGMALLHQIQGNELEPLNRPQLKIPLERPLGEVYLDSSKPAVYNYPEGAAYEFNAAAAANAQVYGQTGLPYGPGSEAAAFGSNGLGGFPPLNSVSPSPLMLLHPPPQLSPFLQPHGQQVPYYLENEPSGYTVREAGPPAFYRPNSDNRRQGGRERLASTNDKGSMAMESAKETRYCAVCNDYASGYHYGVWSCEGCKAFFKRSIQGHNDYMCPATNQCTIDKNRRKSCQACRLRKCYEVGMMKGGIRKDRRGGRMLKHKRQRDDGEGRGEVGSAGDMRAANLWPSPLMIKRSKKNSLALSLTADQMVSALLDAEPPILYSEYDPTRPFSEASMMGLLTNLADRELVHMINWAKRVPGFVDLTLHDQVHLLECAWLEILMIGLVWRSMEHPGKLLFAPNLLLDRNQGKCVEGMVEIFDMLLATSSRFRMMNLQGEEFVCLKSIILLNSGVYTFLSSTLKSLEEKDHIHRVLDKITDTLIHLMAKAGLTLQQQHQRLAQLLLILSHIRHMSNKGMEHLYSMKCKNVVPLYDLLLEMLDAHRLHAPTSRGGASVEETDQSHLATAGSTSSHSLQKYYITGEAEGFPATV
Myc proto-oncogene protein (Homo sapiens), sequence (P01106 whole entry, looked up): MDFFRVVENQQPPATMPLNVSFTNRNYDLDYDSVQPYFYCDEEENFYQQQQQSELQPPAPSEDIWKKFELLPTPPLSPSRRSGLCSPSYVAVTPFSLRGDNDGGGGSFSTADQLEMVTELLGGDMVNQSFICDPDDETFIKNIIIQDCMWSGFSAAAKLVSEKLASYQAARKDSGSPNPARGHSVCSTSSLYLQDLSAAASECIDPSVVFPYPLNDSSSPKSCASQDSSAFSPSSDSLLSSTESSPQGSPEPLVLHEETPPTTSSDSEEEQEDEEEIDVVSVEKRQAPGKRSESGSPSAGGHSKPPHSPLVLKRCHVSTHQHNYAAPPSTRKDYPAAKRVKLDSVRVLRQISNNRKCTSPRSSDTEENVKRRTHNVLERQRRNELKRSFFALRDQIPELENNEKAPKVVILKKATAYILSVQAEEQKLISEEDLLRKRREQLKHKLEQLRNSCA
Oxysterols receptor LXR-beta (Homo sapiens), sequence (P55055 whole entry, looked up, the tested form may be a part): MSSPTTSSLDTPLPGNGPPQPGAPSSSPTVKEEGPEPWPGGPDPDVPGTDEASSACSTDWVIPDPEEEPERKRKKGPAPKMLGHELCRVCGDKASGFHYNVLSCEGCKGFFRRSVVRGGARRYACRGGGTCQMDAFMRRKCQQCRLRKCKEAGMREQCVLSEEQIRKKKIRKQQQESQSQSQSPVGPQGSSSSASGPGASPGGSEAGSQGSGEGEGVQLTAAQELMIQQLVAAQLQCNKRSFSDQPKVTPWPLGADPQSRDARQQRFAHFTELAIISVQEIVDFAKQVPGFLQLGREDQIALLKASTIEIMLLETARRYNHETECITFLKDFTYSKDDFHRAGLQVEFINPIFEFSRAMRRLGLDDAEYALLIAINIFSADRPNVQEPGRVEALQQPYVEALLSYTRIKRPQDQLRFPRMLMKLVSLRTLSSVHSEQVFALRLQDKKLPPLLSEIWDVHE
Bile acid receptor (Homo sapiens), sequence (Q96RI1 whole entry, looked up, the tested form may be a part): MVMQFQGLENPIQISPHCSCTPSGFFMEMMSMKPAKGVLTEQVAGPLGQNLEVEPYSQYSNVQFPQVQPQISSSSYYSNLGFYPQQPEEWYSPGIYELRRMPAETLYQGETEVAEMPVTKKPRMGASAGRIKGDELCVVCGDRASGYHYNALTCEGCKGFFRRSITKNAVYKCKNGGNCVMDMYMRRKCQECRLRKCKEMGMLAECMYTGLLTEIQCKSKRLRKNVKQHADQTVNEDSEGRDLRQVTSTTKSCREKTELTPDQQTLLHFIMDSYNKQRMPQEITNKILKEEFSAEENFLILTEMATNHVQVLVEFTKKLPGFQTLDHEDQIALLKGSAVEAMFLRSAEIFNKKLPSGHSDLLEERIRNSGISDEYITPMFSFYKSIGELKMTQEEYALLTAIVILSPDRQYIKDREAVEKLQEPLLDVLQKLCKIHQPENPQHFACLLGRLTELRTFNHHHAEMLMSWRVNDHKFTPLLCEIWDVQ
Nuclear receptor subfamily 1 group I member 3 (Homo sapiens), sequence (Q14994 whole entry, looked up, the tested form may be a part): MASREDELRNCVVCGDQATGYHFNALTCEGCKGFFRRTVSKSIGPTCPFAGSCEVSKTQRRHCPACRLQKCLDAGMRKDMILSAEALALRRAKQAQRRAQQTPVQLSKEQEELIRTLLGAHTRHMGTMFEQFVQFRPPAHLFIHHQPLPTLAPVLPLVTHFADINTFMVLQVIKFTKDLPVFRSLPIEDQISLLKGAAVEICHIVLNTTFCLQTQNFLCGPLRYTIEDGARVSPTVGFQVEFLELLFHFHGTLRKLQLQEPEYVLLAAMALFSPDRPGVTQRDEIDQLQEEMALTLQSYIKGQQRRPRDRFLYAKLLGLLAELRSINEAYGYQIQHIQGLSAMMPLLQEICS
Nuclear receptor subfamily 4 group A member 2 (Homo sapiens), sequence (P43354 whole entry, looked up): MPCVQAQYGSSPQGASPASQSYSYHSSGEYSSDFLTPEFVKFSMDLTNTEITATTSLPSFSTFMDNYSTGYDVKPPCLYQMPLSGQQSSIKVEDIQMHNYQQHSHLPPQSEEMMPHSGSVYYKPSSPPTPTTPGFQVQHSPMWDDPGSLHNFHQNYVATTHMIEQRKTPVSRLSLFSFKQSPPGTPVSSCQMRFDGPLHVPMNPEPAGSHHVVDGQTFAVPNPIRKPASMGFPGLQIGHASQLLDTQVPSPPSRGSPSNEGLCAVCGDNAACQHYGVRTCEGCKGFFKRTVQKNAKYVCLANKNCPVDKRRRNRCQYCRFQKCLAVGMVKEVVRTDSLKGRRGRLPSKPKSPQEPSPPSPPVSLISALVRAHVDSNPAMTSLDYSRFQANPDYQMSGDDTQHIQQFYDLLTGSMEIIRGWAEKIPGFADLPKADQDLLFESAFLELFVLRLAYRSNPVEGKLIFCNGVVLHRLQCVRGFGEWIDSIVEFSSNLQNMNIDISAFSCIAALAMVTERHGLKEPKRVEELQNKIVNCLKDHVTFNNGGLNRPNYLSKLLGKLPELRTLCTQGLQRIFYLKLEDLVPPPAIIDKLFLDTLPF
Hepatocyte nuclear factor 4-alpha (Homo sapiens), sequence (P41235 whole entry, looked up, the tested form may be a part): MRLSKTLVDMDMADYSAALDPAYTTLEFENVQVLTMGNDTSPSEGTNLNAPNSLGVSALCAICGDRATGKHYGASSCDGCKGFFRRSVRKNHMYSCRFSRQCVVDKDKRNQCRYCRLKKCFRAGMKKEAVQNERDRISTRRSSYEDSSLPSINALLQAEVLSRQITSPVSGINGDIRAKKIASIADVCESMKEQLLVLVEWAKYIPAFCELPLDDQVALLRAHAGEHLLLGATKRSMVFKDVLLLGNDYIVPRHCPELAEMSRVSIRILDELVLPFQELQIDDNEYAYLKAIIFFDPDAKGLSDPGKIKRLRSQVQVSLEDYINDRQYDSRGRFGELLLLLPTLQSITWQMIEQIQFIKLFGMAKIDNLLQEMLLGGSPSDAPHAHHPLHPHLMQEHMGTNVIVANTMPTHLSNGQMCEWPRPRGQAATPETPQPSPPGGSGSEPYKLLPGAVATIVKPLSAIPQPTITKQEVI

Turning to `CCCCCCCC(=O)OC`, the outcome in assay [1], in assay [2], in [3], in assay [4], in assay [5] and in assay [6] was inactive. Moreover, the molecule was classed as inactive in assay [7], in assay [8], in assay [9], in [10], in assay [11] and in assay [12]. The outcome in assay [13] was inactive.
Usually AC50 stands for the midpoint of the concentration-response curve, whichever way the signal moves. For `Cc1c(C)c2c(c(C)c1O)CCC(C)(COc1ccc(CC3SC(=O)NC3=O)cc1)O2` (stereo unspecified), the molecule was classed as inactive in [2], in assay [15], in assay [3], in assay [4], in assay [5] and in assay [8]. Moreover, the call in [9], in assay [10], in assay [11], in [12] and in assay [13] was inactive. Further, the concentration at half-maximal activity (AC50) in [14] is 13.9 µM (active); in assay [16] it was 17.4 µM (active).
With `CCCCCCCCCCCCCCCCO`, the molecule was classed as inactive in [2], in assay [14], in [15], in assay [3], in [4] and in [17]. The molecule was called inactive in [18], in [7], in [10], in assay [11], in [12] and in [13].
In the case of `N[C@@H](Cc1c[nH]c2ccccc12)C(=O)O`, the call in [1], in [2], in assay [4], in assay [5], in assay [19] and in [6] was inactive. For the same molecule, the outcome in [8], in assay [10], in [11], in assay [12] and in [13] was inactive.
Take `CN(C)C(=O)NC1(c2ccccc2)CCN(CCC[C@]2(c3ccc(Cl)c(Cl)c3)CCCN(C(=O)c3ccccc3)C2)CC1`: the molecule was classed as inactive in assay [1], in assay [2], in assay [5], in assay [16], in [6] and in assay [18]. Moreover, the molecule was classed as inactive in [8] and in [10]. Moreover, the half-maximal activity concentration (AC50) in [4] was 4.69 µM (active); in assay [11] it was 4.5 µM (active); in [12], 3.32 µM (active); in assay [13], 5.05 µM (active).
